Assay results from PubChem BioAssay (Tox21).
Results filed as inconclusive are left out. Calls of active or inactive are those of the source. Unless noted, calls follow the shape of the dose curve; as a rule, active = well fitted curve in the direction sought with a large enough effect in the repeat runs; inconclusive = weak or mixed curves; inactive = no such curve, though single readings can be large; an effect the other way counts as inactive or inconclusive.

Assays:
[1] = qHTS assay to identify small molecule agonists of the vitamin D receptor (VDR) signaling pathway - cell viability counter screen (AID 743224); also: % is scaled to controls: 0 for no effect and ±100 for the full control effect; nearly all actives have a fitted effect of over 50% in size
Method in brief: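 Viability is measured in the same wells as the VDR-bla reporter assay: after 16 h compound treatment and 2 h substrate loading, CellTiter-Glo is added and luminescence read 30 min later.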

[2] = qHTS assay to identify small molecule antagonists of the vitamin D receptor (VDR) signaling pathway - cell viability counter screen (AID 743225); also: % is scaled to controls: 0 for no effect and ±100 for the full control effect; nearly all actives have a fitted effect of over 50% in size
Method in brief: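 Cells (VDR-UAS-bla HEK 293T) are plated, rested 4 h at 37C, dosed with compound and 3 nM final 1-alpha,25-dihydroxy vitamin D3, and incubated 16 h. Viability is taken from CellTiter-Glo luminescence in the reporter wells.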

[3] = qHTS assay to identify small molecule agonists of the NFkB signaling pathway (AID 1159509; active = well fitted curve in the direction sought with a large enough effect in the signal ratio in the repeat runs, not every such curve was filed as active; the % refers to the signal ratio; also: % is scaled to controls: 0 for no effect and ±100 for the full control effect)
Method in brief: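 NFkB-bla ME-180 cells carry a beta-lactamase reporter under an NF-kB response element. They were plated overnight, then exposed to compounds for 5 h at 37 C. Read-out is LiveBLAzer FRET after 1.5 hr at room temperature (405 nm excitation; 460/530 nm emission).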

[4] = qHTS assay to identify small molecule agonists of the endoplasmic reticulum stress response signaling pathway (AID 1159516; active = well fitted activation curve with a large enough effect in the signal ratio in the repeat runs, not every such curve was filed as active; the % refers to the signal ratio; also: % is scaled to controls: 0 for no effect and ±100 for the full control effect)
Method in brief: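 Tox21 10K library screened in quantitative HTS format on ESRE-bla HeLa cells, a beta-lactamase reporter under ER stress response element control; 5 hr treatment, FRET read.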

[5] = qHTS assay to identify small molecule antagonists of the retinoid-related orphan receptor gamma (ROR-gamma) signaling pathway - cell viability counter screen (AID 1159520); also: % is scaled to controls: 0 for no effect and ±100 for the full control effect; nearly all actives have a fitted effect of over 50% in size
Method in brief: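 Tet-on ROR gamma CHO cells (1,000/well) were plated 4 hr, given compounds in DMSO for 2 hr at 37 C, then induced with 1 uM final doxycycline for 16 hr. Viability was read as ATP by CellTiter-Glo luminescence after 30 min.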

[6] = molecular target: Nuclear receptor ROR-gamma (Homo sapiens) (UniProt P51449); assay: qHTS assay to identify small molecule antagonists of the retinoid-related orphan receptor gamma (ROR-gamma) signaling pathway (AID 1159521;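 also: CHO cells with doxycycline inducible ROR-gamma driving an RORE luciferase reporter; top concentration of the series differs between compounds; % is scaled to controls: 0 for no effect and ±100 for the full control effect; nearly all actives have a fitted effect of over 50% in size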)
Method in brief: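 RORγ antagonism is scored from reduced reporter luminescence in Tet-on CHO cells. Induction used 1 uM final doxycycline hyclate for 16 h at 37 C, following a 2 h compound exposure.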

[7] = qHTS assay to identify small molecule agonists of the AP-1 signaling pathway - cell viability counter screen (AID 1159525; calls by dose curve; also: nearly all actives have a fitted effect of over 55% in size)
Method in brief: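 ME-180 AP-1-bla, 2500 cells/well, Opti-MEM + 0.5% dialyzed FBS; overnight 37 °C; cpd 15-pt titration, 5 h 37 °C; CellTiter-Glo 30 min RT; luminescence read; normalised to TOAB and DMSO controls.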

[8] = qHTS assay to identify small molecule agonists of the AP-1 signaling pathway (AID 1159526; calls by dose curve; also: % is scaled to controls: 0 for no effect and ±100 for the full control effect)
[9] = molecular target: Retinoic acid receptor RXR-alpha (Homo sapiens) (UniProt P19793); assay: qHTS assay to identify small molecule agonists of the RXR signaling pathway (AID 1159527; calls by dose curve; also: % is scaled to controls: 0 for no effect and ±100 for the full control effect; nearly all actives have a fitted effect of over 35% in size)
Method in brief: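 qHTS of the Tox21 10K library in GeneBLAzer RXR-alpha HEK 293T cells carrying a beta-lactamase reporter […]; 16 hr treatment, 9-cis retinoic acid as agonist control, FRET read-out.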

[10] = qHTS assay to identify small molecule agonists of the RXR signaling pathway - cell viability counter screen (AID 1159529)
Method in brief: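 Cell viability is measured by CellTiter-Glo luminescence, 30 min at room temperature, in wells already read for beta-lactamase. Engineered HEK 293T cells (RXR-alpha-UAS-bla) are dosed 16 hr at 37 C. Tetraoctyl ammonium bromide serves as positive control.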

[11] = qHTS assay to identify small molecule antagonists of the retinoid acid receptor (RAR) signaling pathway - cell viability counter screen (AID 1159551); also: % is scaled to controls: 0 for no effect and ±100 for the full control effect; nearly all actives have a fitted effect of over 35% in size
Method in brief: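 Cytotoxicity counter screen in C3RL4 cells: 6 h compound exposure with 1 uM retinol (final), viability from cellular ATP by luminescence.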

[12] = qHTS assay to identify small molecule antagonists of the retinoic acid receptor (RAR) signaling pathway (AID 1159552)
Method in brief: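 Quantitative HTS in C3RL4 RARE-luciferase reporter cells. Compounds were added with 1 uM (final) retinol; luminescence was read after 6 hr.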

[13] = qHTS assay to identify small molecule agonists of the retinoic acid receptor (RAR) signaling pathway (AID 1159553); details: C3RL4 RARE luciferase reporter, agonist, 6 h; activation: at 73.3 µM (top of the series); also: % is scaled to controls: 0 for no effect and ±100 for the full control effect
Method in brief: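 Agonist activity was scored in C3RL4 cells bearing a retinoic acid response element luciferase construct. Cells were treated with compounds for 6 hr at 37 C, and luciferase signal was measured as luminescence.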

[14] = qHTS assay to identify small molecule antagonists of the estrogen related receptor (ERR) signaling pathway from Tox21 library - cell viability counter screen (AID 1224834); also: % is scaled to controls: 0 for no effect and ±100 for the full control effect; nearly all actives have a fitted effect of over 30% in size
Method in brief: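 Cytotoxicity of test substances is gauged in the same ERR cells used for the antagonist screen, after 17.5 h of compound treatment at 37 C, by CellTiter-Fluor fluorescence measured after 30 min.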

[15] = molecular target: Luciferin 4-monooxygenase (Photinus pyralis) (UniProt P08659); assay: qHTS assay to identify small molecule inhibitors of firefly luciferase (AID 1224835); also: % is scaled to controls: 0 for no effect and ±100 for the full control effect; nearly all actives have a fitted effect of over 25% in size
Method in brief: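 Quantitative HTS format; KM concentrations of both substrates. Purified P. pyralis FLuc activity quantified from luminescence images.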

[16] = qHTS assay to identify small molecule agonists of the constitutive androstane receptor (CAR) signaling pathway - cell viability counter screen (AID 1224836); also: % is scaled to controls: 0 for no effect and ±100 for the full control effect; nearly all actives have a fitted effect of over 45% in size
Method in brief: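 Counter screen multiplexed with the CAR reporter readout: HepG2 cells co-transfected with hCAR and the CYP2B6-2.2kb construct receive a 15-concentration compound series and 0.75 uM PK11195 (final), then CellTiter-Fluor fluorescence is read after 23 h.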

[17] = qHTS assay to identify small molecule agonists of the endoplasmic reticulum stress response signaling pathway - cell viability counter screen (AID 1159517; calls by dose curve)
Method in brief: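 CellTiter-Glo was added to wells already read for beta-lactamase FRET, and luminescence was recorded 30 min later. Cells: ESRE-bla HeLa, 1,500 per well, compound exposure 5 hr at 37 C.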

[18] = molecular target: Nuclear receptor subfamily 1 group I member 3 (Homo sapiens) (UniProt Q14994); assay: qHTS assay to identify small molecule antagonists of the constitutive androstane receptor (CAR) signaling pathway (AID 1224838); also: % is scaled to controls: 0 for no effect and ±100 for the full control effect; nearly all actives have a fitted effect of over 40% in size
Method in brief: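 Compounds were titrated across 15 concentrations onto HepG2 cells double-stably expressing hCAR and a CYP2B6-2.2kb reporter, together with 50 nM CITCO (final). After 24 h at 37 C, luciferase activity was measured by luminescence.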

[19] = qHTS assay to identify small molecule antagonists of the constitutive androstane receptor (CAR) signaling pathway - cell viability counter screen (AID 1224837); also: % is scaled to controls: 0 for no effect and ±100 for the full control effect; nearly all actives have a fitted effect of over 45% in size
Method in brief: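 Multiplexed cytotoxicity read-out for the CAR antagonist screen: double-stable HepG2-CYP2B6-hCAR cells co-treated with 50 nM CITCO (final) and compound over 15 concentrations, incubated 23 hr, then assessed by CellTiter-Fluor fluorescence.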

Chain of Luciferin 4-monooxygenase (Photinus pyralis) (P08659 whole entry, looked up): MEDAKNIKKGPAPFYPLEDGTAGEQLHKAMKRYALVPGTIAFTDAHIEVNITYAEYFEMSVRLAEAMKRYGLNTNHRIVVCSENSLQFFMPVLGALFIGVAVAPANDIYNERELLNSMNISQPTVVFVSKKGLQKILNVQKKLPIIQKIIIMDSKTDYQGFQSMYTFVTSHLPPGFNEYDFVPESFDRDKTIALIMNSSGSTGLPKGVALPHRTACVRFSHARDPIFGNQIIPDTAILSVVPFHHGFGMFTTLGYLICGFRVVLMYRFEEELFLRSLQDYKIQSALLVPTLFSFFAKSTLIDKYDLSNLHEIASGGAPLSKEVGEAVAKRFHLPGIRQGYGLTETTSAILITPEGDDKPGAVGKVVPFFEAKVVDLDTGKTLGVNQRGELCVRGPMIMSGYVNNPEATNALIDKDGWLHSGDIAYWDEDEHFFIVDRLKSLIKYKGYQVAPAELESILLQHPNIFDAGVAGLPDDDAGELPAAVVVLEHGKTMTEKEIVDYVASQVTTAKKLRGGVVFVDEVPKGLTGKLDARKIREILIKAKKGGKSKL
Chain of Nuclear receptor subfamily 1 group I member 3 (Homo sapiens) (Q14994 whole entry, looked up): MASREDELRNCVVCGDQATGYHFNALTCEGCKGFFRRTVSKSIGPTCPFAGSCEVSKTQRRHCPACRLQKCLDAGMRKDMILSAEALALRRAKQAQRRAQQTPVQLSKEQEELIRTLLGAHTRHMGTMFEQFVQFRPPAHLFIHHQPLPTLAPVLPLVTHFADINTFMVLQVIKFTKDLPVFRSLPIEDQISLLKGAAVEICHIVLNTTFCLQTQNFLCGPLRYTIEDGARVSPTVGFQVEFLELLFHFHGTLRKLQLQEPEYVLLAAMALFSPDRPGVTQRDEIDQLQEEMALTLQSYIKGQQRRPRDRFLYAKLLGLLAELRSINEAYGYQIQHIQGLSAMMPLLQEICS
Chain of Retinoic acid receptor RXR-alpha (Homo sapiens) (P19793 whole entry, looked up): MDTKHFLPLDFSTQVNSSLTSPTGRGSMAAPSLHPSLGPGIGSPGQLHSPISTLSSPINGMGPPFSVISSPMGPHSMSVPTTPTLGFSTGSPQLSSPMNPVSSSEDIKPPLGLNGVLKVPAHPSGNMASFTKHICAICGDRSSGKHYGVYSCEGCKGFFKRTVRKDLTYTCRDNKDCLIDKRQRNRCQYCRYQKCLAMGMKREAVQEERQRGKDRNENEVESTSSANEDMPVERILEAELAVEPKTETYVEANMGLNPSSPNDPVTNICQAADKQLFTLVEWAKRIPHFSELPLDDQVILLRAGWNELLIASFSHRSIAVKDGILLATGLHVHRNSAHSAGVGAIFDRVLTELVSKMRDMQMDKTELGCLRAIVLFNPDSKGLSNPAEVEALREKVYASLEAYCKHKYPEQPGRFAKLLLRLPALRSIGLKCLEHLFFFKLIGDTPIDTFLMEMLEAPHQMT

COCC(=O)Nc1c(I)c(C(=O)NCC(O)CO)c(I)c(C(=O)N(C)CC(O)CO)c1I (stereo unspecified)
inactive: outcome [1] | outcome [2] | outcome [3] | outcome [4] | outcome [5] | outcome [6] | outcome [7] | outcome [8] | Potency [9] | outcome [10] | outcome [11] | Potency [12] | Potency [13] | Potency [14] | Potency [15] | outcome [16]

O=CO
inactive: activity change, negative = cytotoxicity [1] -15.6% [at 5.95 µM] | viability change, negative = cytotoxic [2] 3.57% [at 6.95 µM] | activation [3] -0.32% [at 6.95 µM] | activation [4] -2.58% [at 6.95 µM] | activity change, negative = cytotoxicity [17] -1.24% [at 6.95 µM] | activity, negative = cytotoxicity [5] 0.77% [at 8.39 µM] | activity change, negative = inhibition [6] 22.1% [at 8.39 µM] | viability change, negative = cytotoxic [7] 1.49% [at 6.97 µM] | activation [8] 1.24% [at 6.97 µM] | activation [9] 1.02% [at 6.98 µM] | activity change, negative = cytotoxicity [10] 0.323% [at 6.97 µM] | activity change, negative = cytotoxicity [11] 2.98% [at 8.39 µM] | activity, negative = inhibition [12] -7.08% [at 8.39 µM] | activation [13] -3.33% [at 8.36 µM] | viability change, negative = cytotoxic [14] -0.634% [at 8.39 µM] | viability change, negative = cytotoxic [16] 2.87% [at 8.39 µM] | activity, negative = inhibition [18] -2.01% [at 8.39 µM]

NS(=O)(=O)c1cc2c(cc1Cl)NC(CC1CCCC1)NS2(=O)=O (stereo unspecified)
inactive: outcome [2] | outcome [3] | outcome [4] | outcome [17] | outcome [5] | outcome [6] | outcome [7] | outcome [8] | Potency [9] | outcome [11] | Potency [12] | Potency [14] | Potency [15] | outcome [16]

CO[Si](CCCS)(OC)OC
inactive: outcome [1] | outcome [2] | outcome [3] | outcome [4] | outcome [17] | outcome [5] | outcome [6] | outcome [7] | outcome [8] | Potency [9] | outcome [10] | outcome [11] | Potency [12] | Potency [14] | Potency [15] | outcome [16] | Potency [19]

O=S(=O)(O)CCO
inactive: outcome [1] | outcome [2] | outcome [3] | outcome [17] | outcome [5] | outcome [6] | outcome [7] | outcome [8] | Potency [9] | outcome [10] | outcome [11] | Potency [12] | Potency [13] | Potency [15] | outcome [16] | Potency [19]

O=C(O)c1ccccc1C(=O)Nc1ccc(S(=O)(=O)Nc2nccs2)cc1
inactive: outcome [1] | outcome [2] | outcome [3] | outcome [4] | outcome [17] | outcome [5] | outcome [6] | outcome [7] | outcome [8] | Potency [9] | outcome [10] | outcome [11] | Potency [12] | Potency [13] | Potency [14] | Potency [15] | outcome [16] | Potency [18]

NC(Cc1c[nH]c2ccccc12)C(=O)O (stereo unspecified)
inactive: outcome [1] | outcome [2] | outcome [3] | outcome [4] | outcome [17] | outcome [5] | outcome [6] | outcome [7] | outcome [8] | Potency [9] | outcome [10] | outcome [11] | Potency [12] | Potency [13] | Potency [14] | Potency [15] | outcome [16] | Potency [19]

CC(C)COC(=O)CC(C(=O)OCC(C)C)S(=O)(=O)O (stereo unspecified)
inactive: outcome [1] | outcome [2] | outcome [3] | outcome [4] | outcome [17] | outcome [5] | outcome [6] | outcome [7] | outcome [8] | Potency [9] | outcome [11] | Potency [12] | Potency [13] | Potency [14] | Potency [15] | outcome [16] | Potency [19] | Potency [18]

CCOC(=O)OCC/C(SC(=O)OCC)=C(\C)N(C=O)Cc1cnc(C)nc1N
inactive: outcome [1] | outcome [3] | outcome [4] | outcome [17] | outcome [5] | outcome [6] | outcome [7] | outcome [8] | Potency [9] | outcome [10] | outcome [11] | Potency [12] | Potency [13] | Potency [14] | outcome [16] | Potency [19]

SCCSCCS
inactive: outcome [1] | outcome [2] | outcome [3] | outcome [17] | outcome [5] | outcome [6] | outcome [7] | outcome [8] | Potency [9] | outcome [10] | outcome [11] | Potency [12] | Potency [14] | Potency [15] | outcome [16] | Potency [19]
